In PubChem BioAssay (NCI):
Where “and” joins values, the source holds several entries; their conditions need not be identical. Equal entries are not always repeated. About 83,000 compounds went through this panel and 20% of them were active in at least one assay; those are over-represented in the sample as a whole.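 Assay: single dose, 48 h. Readout: percent growth (0 = no net growth; negative = cell death). Active: <10.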 Calls of active or inactive are those of the source.

Experiments:
Assay in all cases: NCI-60 one-dose screen, 48 h (100 = growth as untreated, 0 = no growth, -100 = all killed)
Conditions in all cases: 10 µM unless noted
[1] = test system: SN12C renal
[2] = test system: UO-31 renal
[3] = test system: TK-10 renal
[4] = test system: ACHN renal
[5] = test system: A498 renal
[6] = test system: CCRF-CEM leukemia
[7] = test system: MOLT-4 leukemia
[8] = test system: CAKI-1 renal
[9] = test system: EKVX NSCLC

SMILES: CC1=CC(=NC(=O)CBr)C=C/C1=N\S(=O)(=O)c1ccccc1
- growth [1]: 14.1% (inactive)
- growth [2]: 73.1% (inactive)
- growth [3]: 79.2% (inactive)
- growth [4]: 46.9% (inactive)
- growth [5]: 97.2% (inactive)
- growth [6]: 12.2% (inactive)
- growth [7]: 43.7% (inactive)

SMILES: NC(=S)Nc1ccc2c(c1)Cc1ccccc1-2
- growth [1]: 89.4% (inactive)
- growth [2]: 55.2% (inactive)
- growth [3]: 121% (inactive)
- growth [4]: 91.7% (inactive)
- growth [8]: 92.1% (inactive)
- growth [5]: 110% (inactive)
- growth [6]: 70.5% (inactive)
- growth [7]: 88.7% (inactive)

SMILES: CC[n+]1ccc(Nc2ccc(NC(=O)c3ccc(Nc4cc[n+](CC)c5ccc([N+](=O)[O-])cc45)cc3)cc2)cc1
- growth [1]: 86% (inactive)
- growth [2]: 91.4% (inactive)
- growth [3]: 152% (inactive)
- growth [4]: 96.9% (inactive)
- growth [8]: 94.2% (inactive)
- growth [5]: 103% (inactive)
- growth [6]: 89.1% (inactive)
- growth [7]: 93.3% (inactive)

SMILES: O=C1C=C(Cl)C(=O)c2ccccc21
- growth [1]: 101% (inactive)
- growth [2]: 60.8% (inactive)
- growth [3]: 152% (inactive)
- growth [4]: 38% (inactive)
- growth [8]: 90.6% (inactive)
- growth [5]: 118% (inactive)
- growth [6]: 53.3% (inactive)
- growth [7]: 37.4% (inactive)

SMILES: OC(CSc1ccccc1)CN1CCN(c2ccc(Cl)cc2)CC1 (centres undefined)
- growth [1]: 94.4% (inactive)
- growth [2]: 84.8% (inactive)
- growth [3]: 101% (inactive)
- growth [4]: 97.9% (inactive)
- growth [8]: 88.1% (inactive)
- growth [6]: 86% (inactive)
- growth [7]: 83% (inactive)

SMILES: OCCOSCCO
- growth [1]: 111% (inactive)
- growth [2]: 96.3% (inactive)
- growth [3]: 100% (inactive)
- growth [4]: 91.2% (inactive)
- growth [8]: 101% (inactive)
- growth [6]: 107% (inactive)
- growth [7]: 104% (inactive)

SMILES: CCOC(=O)c1cc(CC)sc1NC(=O)CC(C)=O
- growth [1]: 53% (inactive)
- growth [2]: 40.8% (inactive)
- growth [3]: 70.9% (inactive)
- growth [4]: 39.9% (inactive)
- growth [8]: 53.1% (inactive)
- growth [6]: 35.5% (inactive)
- growth [7]: 14.4% (inactive)

SMILES: CCCCCCCCCCCCSC(=N)N
- growth [1]: 51.3% (inactive)
- growth [2]: -27.2% (active)
- growth [3]: 87.4% (inactive)
- growth [4]: -12.6% (active)
- growth [8]: -7.66% (active)
- growth [5]: 80.8% (inactive)
- growth [6]: -22.8% (active)
- growth [7]: -37.1% (active)

SMILES: O=C1C(=O)c2cc([N+](=O)[O-])ccc2-c2ccccc21
- growth [1]: -88.9% (active)
- growth [2]: -87.7% (active)
- growth [3]: -85.2% (active)
- growth [4]: -99.3% (active)
- growth [8]: -68.6% (active)
- growth [6]: -13.5% (active)
- growth [7]: 0.151% (active)

SMILES: O=[n+]1c2ccccc2n([O-])c2cc(Cl)ccc21
- growth [1]: 62.3% (inactive)
- growth [2]: 55.7% (inactive)
- growth [3]: 102% (inactive)
- growth [4]: 20.7% (inactive)
- growth [8]: 19.3% (inactive)
- growth [5]: 81.6% (inactive)
- growth [6]: -6.38% (active)
- growth [7]: -30.4% (active)

SMILES: CCc1cccc(CC)c1N1C(=O)C=CC1=O
- growth [1]: 129% (inactive)
- growth [2]: 90.3% (inactive)
- growth [3]: 104% (inactive)
- growth [4]: 102% (inactive)
- growth [5]: 100% (inactive)
- growth [7]: -10% (active)

SMILES: CN=C(N)N/N=C(\c1ccccc1)c1ccc(Br)cc1
- growth [1]: 16.2% (inactive)
- growth [2]: 0.0982% (active)
- growth [3]: 21.6% (inactive)
- growth [4]: 21.5% (inactive)
- growth [8]: 0.888% (active)
- growth [5]: -19.2% (active)
- growth [6]: 2.24% (active)
- growth [7]: -14% (active)

SMILES: CC1=CC[C@@H]2[C@@H](CC[C@@]2(C)O)C(C)(C)[C@H]1CC[C@@H]1[C@@]2(C)CC[C@@H](O)C(C)(C)O[C@@H]2CC[C@]1(C)O
- growth [3]: 12.5% [100 µM] (inactive) and -92.2% [100 µM] (active)

SMILES: S=C(S)OCN1CCOCC1
- growth [1]: 103% (inactive)
- growth [2]: 75.9% (inactive)
- growth [3]: 97.9% (inactive)
- growth [4]: 100% (inactive)
- growth [8]: 92.6% (inactive)
- growth [5]: 70.6% (inactive)
- growth [6]: 59% (inactive)
- growth [7]: 92.5% (inactive)

SMILES: CCCCCCCCCCCCNCCCc1ccccc1
- growth [1]: 62.9% (inactive)
- growth [2]: 60.8% (inactive)
- growth [3]: 104% (inactive)
- growth [4]: 78.1% (inactive)
- growth [8]: 93% (inactive)
- growth [5]: 76.5% (inactive)
- growth [6]: 48.9% (inactive)
- growth [7]: 54.8% (inactive)

SMILES: O=C1C=CC(=O)N1c1cccc2c1CCCC2
- growth [1]: 97.2% (inactive)
- growth [2]: 87.9% (inactive)
- growth [3]: 102% (inactive)
- growth [4]: 79.3% (inactive)
- growth [8]: 82.3% (inactive)
- growth [5]: 96.2% (inactive)
- growth [7]: 74.2% (inactive)

SMILES: CN(C)c1ccc(/C=C/c2sc3ccc4ccccc4c3[n+]2C)cc1
- growth [1]: -54.3% (active)
- growth [2]: 15.9% (inactive)
- growth [3]: -42.1% (active)
- growth [4]: -49.3% (active)
- growth [8]: -10.9% (active)
- growth [5]: -20.8% (active)
- growth [6]: -8.92% (active)
- growth [7]: -26.7% (active)

SMILES: Oc1ccccc1N=Cc1ccccc1
- growth [1]: 81.7% (inactive)
- growth [2]: 67.4% (inactive)
- growth [3]: 122% (inactive)
- growth [4]: 85.1% (inactive)
- growth [8]: 97.7% (inactive)
- growth [5]: 97.7% (inactive)
- growth [6]: 86.6% (inactive)
- growth [7]: 81.2% (inactive)

SMILES: CCCCCCCCCCCCCCCC[N+]1(C)CCCC1c1cccnc1 (centres undefined)
- growth [1]: 44.5% (inactive)
- growth [2]: 91.3% (inactive)
- growth [3]: 49.7% (inactive)
- growth [4]: 85.6% (inactive)
- growth [8]: 92.9% (inactive)
- growth [6]: 38.7% (inactive)
- growth [7]: 33% (inactive)

SMILES: S=C(SSC(=S)N1CCOCC1)N1CCOCC1
- growth [1]: 99.7% (inactive)
- growth [2]: 76.9% (inactive)
- growth [3]: 95.7% (inactive)
- growth [4]: 98.3% (inactive)
- growth [8]: 79.1% (inactive)
- growth [5]: 90.6% (inactive)
- growth [6]: 21.9% (inactive)
- growth [7]: 93.6% (inactive)

SMILES: CSc1nc(C)c(C(=O)CCN2CCN(c3ccccn3)CC2)s1
- growth [1]: 97.6% (inactive)
- growth [2]: 82.9% (inactive)
- growth [3]: 118% (inactive)
- growth [4]: 101% (inactive)
- growth [8]: 100% (inactive)
- growth [5]: 88.4% (inactive)

SMILES: CN(Cc1ccccc1)c1ccc(SC#N)cc1
- growth [1]: 103% (inactive)
- growth [2]: 37.7% (inactive)
- growth [3]: 95.8% (inactive)
- growth [4]: 78.8% (inactive)
- growth [8]: 98.9% (inactive)
- growth [6]: 10.8% (inactive)
- growth [7]: 55.4% (inactive)

SMILES: Oc1c(Cl)cc(Cl)cc1C=NCC1CCC(CN=Cc2cc(Cl)cc(Cl)c2O)CC1 (centres undefined)
- growth [1]: 86.3% (inactive)
- growth [2]: 45.8% (inactive)
- growth [3]: 124% (inactive)
- growth [8]: 91.7% (inactive)
- growth [5]: 113% (inactive)
- growth [6]: 59% (inactive)
- growth [7]: 78.1% (inactive)

SMILES: COC(=O)Nc1nc2ccc(C3(c4ccc(F)cc4)OCCO3)cc2[nH]1
- growth [1]: 41.4% (inactive)
- growth [2]: 55.4% (inactive)
- growth [3]: 47.2% (inactive)
- growth [4]: 41.9% (inactive)
- growth [8]: 40.8% (inactive)
- growth [5]: 4.58% (active)
- growth [6]: 5.57% (active)
- growth [7]: 21.8% (inactive)

SMILES: C=C(C(N)=O)C(N)C(=O)O (centres undefined)
- growth [1]: 108% (inactive)
- growth [2]: 97.6% (inactive)
- growth [3]: 109% (inactive)
- growth [4]: 108% (inactive)
- growth [8]: 116% (inactive)
- growth [5]: 113% (inactive)

SMILES: CC1(C)CCCC2=C1C(=O)N(SC(Cl)(Cl)Cl)C2=O
- growth [1]: 93.4% (inactive)
- growth [2]: 79.1% (inactive)
- growth [3]: 88.2% (inactive)
- growth [4]: 82.9% (inactive)
- growth [8]: 92.4% (inactive)
- growth [6]: 40.5% (inactive)
- growth [7]: 21% (inactive)

SMILES: Cc1ccc2cccc(OC(=O)Nc3cccc(C(F)(F)F)c3)c2n1
- growth [1]: 61.5% (inactive)
- growth [2]: 35.8% (inactive)
- growth [3]: 83% (inactive)
- growth [4]: 36.4% (inactive)
- growth [8]: 35.4% (inactive)
- growth [7]: 40.4% (inactive)

SMILES: CCCCCCCCC(=O)OCCCC(CCC(CCC1CCCO1)OC(=O)CCCCCCCC)OC(=O)CCCCCCCC (centres undefined)
- growth [9]: 94.1% (inactive)
- growth [1]: 92.9% (inactive)
- growth [3]: 87.9% (inactive)
- growth [4]: 107% (inactive)
- growth [8]: 93.3% (inactive)
- growth [5]: 110% (inactive)
- growth [7]: 117% (inactive)

SMILES: c1csc(-c2[nH]nc3c2CCc2ccccc2-3)c1
- growth [1]: 93.5% (inactive)
- growth [2]: 53.8% (inactive)
- growth [3]: 27.8% (inactive)
- growth [4]: 82.3% (inactive)
- growth [8]: 79% (inactive)
- growth [5]: 77.7% (inactive)
- growth [6]: 98.1% (inactive)
- growth [7]: 69.6% (inactive)

SMILES: CN(C)c1ccc(/C=C/c2cc[n+](C)c(/C=C/c3ccc(N(C)C)cc3)c2)cc1
- growth [1]: 13.5% (inactive)
- growth [2]: -11.4% (active)
- growth [3]: 0.183% (active)
- growth [4]: 14.6% (inactive)
- growth [8]: -4.63% (active)
- growth [5]: -10.3% (active)
- growth [6]: 6.95% (active)
- growth [7]: -26.5% (active)
